Values joined by “and” are separate entries in the source; they are usually repeats but may differ in a detail not shown here. Identical values can stand only once. In all, about 330,000 compounds went through this assay and about 1,500 (0.45%) were called active. Inconclusive results (about 6%) are left out. The call rests on the fitted dose curve; tested in A549 cells. What follows is part of a selection rich in actives, with near analogues and random picks from the rest. Entries that show only a call come without a potency. More than one record can exist for a structure, and the calls need not agree.
Potency means the concentration at half of the fitted maximal effect.

The nature of the experiment: qHTS for Stage-Specific Inhibitors of Vaccinia Orthopoxvirus: Venus Reporter Primary qHTS. Further: nearly all actives have a fitted effect of over 30% in size. To be noted: Vaccinia virus Venus reporter expression, fluorescence; series mostly up to 36.5 µM.
On to `CCOC(=O)[C@]12CCCC=C1N(CCC1=CCCCC1)C(=O)[C@H](CC(=O)N1CCOCC1)C2`, for which the Potency result is “inactive”. With `O=C1CCN(Cc2ccc(-c3ccccc3)cc2)CCN1Cc1ccccn1` the entry was “inactive”. As for `Cc1[nH]c(=O)c(C(=O)/C=C/c2ccccc2)c2c1CCCC2`, the Potency is 6.31 µM (active). Under `CC1=C(C(=O)N(C(C)C)C(C)C)CC(CC(=O)NCCCCc2ccccc2)C(=O)N1CCC1=CCCCC1` (stereo not drawn) stands “inactive”; under `CN1CCc2cc3c(cc2[C@H]1[C@@H]1OC(=O)c2c1ccc1c2OCO1)OCO3`, “inactive”.

Turning to `C#CCOCCOCCOCCNc1nc(N2CCN(C(=O)Cn3cc(CCO)nn3)CC2)nc(N2CCN(C(=O)[C@H](CCCCN)n3cc(CCCC)nn3)CC2)n1`, the Potency entry was “inactive”. Under `O=c1c(-c2cccc(Cl)c2)c[nH]n1-c1ccccc1` stands “inactive”; under `Brc1ccc2nc(-c3ccccc3)c(Cc3ccccc3)n2c1`, “inactive”; under `C#CCOCCOCCOCCNc1nc(N2CCN(C(=O)CCCCCCCCCCNC(=O)Cn3cc(CCCCCN)nn3)CC2)nc(N2CCN(C(=O)CCCCCCCCCCNC(=O)[C@H](CO)n3cc(CCCSC)nn3)CC2)n1`, 10 µM (active).

On to `COc1ccc(-c2nn(-c3ccccc3)cc2/C=N/Nc2ccccn2)cc1OC`, for which the Potency was 14.1 µM (active).

As to `C#CCOCCOCCOCCNc1nc(N2CCN(C(=O)[C@H](CCCCN)n3cc(CCC(=O)O)nn3)CC2)nc(N2CCN(C(=O)[C@H](CCCCN)n3cc(CC(C)O)nn3)CC2)n1` (stereo partly drawn), the Potency result is “inactive”. With `CC1(C)OC(=O)C2=C(C[C@@H](C3CC3)O[C@H]2CCc2cccc(Cl)c2)O1` the entry was “inactive”. For `Nc1ncn(C2OC(CO)C(O)C2O)c(=O)n1` (stereo not drawn), the Potency is 10 µM (active). Under `CC(C)C[C@@H]1Cc2[nH][nH]c(=O)c2[C@H](CCc2ccccc2)O1` stands “inactive”; under `C#CCOCCOCCOCCNc1nc(N2CCN(C(=O)Cn3cc(CCO)nn3)CC2)nc(N2CCN(C(=O)Cn3cc(CCCN=C(N)N)nn3)CC2)n1`, “inactive”; under `CCN(CC)c1ccc(/C=C/c2c(C)cnc3ccc(C)cc23)cc1`, “inactive”. Under `COc1cccc(NC(=O)C2(C)CCN2Cc2ccccc2Cl)c1` (stereo not drawn) stands “inactive”; under `C/C(=N\NC(=O)Cc1ccc(Br)cc1)c1cccnc1`, “inactive”. With `COc1ccc(NS(=O)(=O)c2ccc3oc(SCC(N)=O)nc3c2)cc1` the figure was 4.47 µM (active); with `Cc1ccc(NC(=S)NC(=O)c2ccc(-c3ccccc3)cc2)cc1`, “inactive”.

On to `CC(C)(C)c1ccc(C(=O)C[N+]2(C)CCCc3ccccc32)cc1` (stereo not drawn), for which the Potency entry is “inactive”. For `CC(C)(C)NC(=O)C(CCc1ccccc1)n1c(=O)c(-c2ccccc2)nc2ccccc21` (stereo not drawn), the Potency entry was “inactive”. With `CN1CCN(c2nc3c(c(=O)[nH]c(=O)n3C)n2Cc2cccc3ccccc23)CC1` the entry was “inactive”; with `CC=CCn1c(SCCCc2ccccc2)nc2c1c(=O)[nH]c(=O)n2C`, “inactive”. Under `CC(C)Oc1c(Br)cc(Br)cc1/C=N/NC(N)=S` stands 5.01 µM (active).

Take `COC(=O)c1ccc2nc(-c3ccccc3)c(Cc3ccc(OC)cc3C)n2c1`: the Potency entry is “inactive”. `Fc1ccc(N2CCN(Cc3ccc4c(c3)OCO4)CC2)cc1`: the Potency entry is “inactive”. With `O=c1c2ccccc2[nH]c(=S)n1-c1cccc(Cl)c1`, the Potency entry was “inactive”. Turning to `Cc1ccccc1Cn1c(C)c(C(=O)NCc2cccc(C(F)(F)F)c2)sc1=O`, the Potency result is “inactive”.

As for `c1ccc2c(c1)[I+]c1ccccc1-2`, the Potency result is “inactive and 10 µM (active)”. Under `COc1cccc(C(O)c2nc(-c3ccc(C)c(C)c3)cs2)c1` (stereo not drawn) stands “inactive”. Under `CCCc1ccc(OCc2ccc(C(=O)N/N=C/c3cccc([N+](=O)[O-])c3)o2)c(OC)c1` stands 7.08 µM (active); under `Cc1ccccc1-c1csc(C(O)c2cccc(Cl)c2)n1` (stereo not drawn), “inactive”. Turning to `CCCc1ccc(C(O)c2ncc(-c3cccc(OC)c3)[nH]2)cc1` (stereo not drawn), the Potency entry is “inactive”. With `CCC(c1nc2ccccc2[nH]1)n1c(=O)c(-c2cccs2)nc2ccccc21` (stereo not drawn) the entry was “inactive”; with `CN[C@H]1C[C@H]2c3cc(Oc4ccccc4C)ccc3CCN2C(=O)[C@H]1[C@H](C)O`, “inactive”. In the case of `COc1cccc(CNCCc2c[nH]c3ccccc23)c1OCc1ccccc1F`, the Potency was 10 µM (active).

On to `COC(=O)c1ccc(NC(=O)CSc2nnc(CNc3ccc(OC)cc3)n2C)cc1`, for which the Potency is 12.6 µM (active). With `Cc1ccc(NC(=O)NC(=O)c2ccccc2)cc1F` the entry was “inactive”; with `CCN(CC)c1ncnc2c1ncn2[C@H]1CN(Cc2cccs2)C[C@@H](CO)O1`, “inactive”. With `OC(Cc1ccc2ccccc2n1)c1ccc(Cl)c(Cl)c1` (stereo not drawn) the entry was “inactive”; with `CNc1cncc(-c2ccc(NS(C)(=O)=O)cc2)n1`, “inactive”.

As for `CCOC(=O)N1CCN(C(=O)C[C@@H]2C[C@@]3(C(=O)OC)CCCCC=C3N(CCC3=CCCCC3)C2=O)CC1`, the Potency entry is “inactive”. As to `Cc1ccc(-c2nc3c(C)cc(Br)cn3c2Cc2ccccc2)cc1`, the Potency result is “inactive”. For `COc1ccc(C2=Nc3ccccc3NC(=O)C2N(C(=O)c2cc3ccccc3[nH]2)c2ccccc2)cc1` (stereo not drawn), the Potency entry is “inactive”.

As for `CCOc1cc(N2CCOCC2)c(OCC)cc1NC(=O)COc1cccc2cccnc12`, the Potency was 12.6 µM (active). Take `CC(=O)c1cccc(-c2cnc3c(NC=O)cc(-c4ccc(N(C)C)cc4)cn23)c1`: the Potency result was “inactive”. With `CN(C)C1=C2C=CC=CC2/C(=C2/C=Cc3ccccc32)C=C1` (stereo not drawn) the entry was “inactive”; with `CCOc1ccc(S(=O)(=O)Nc2ccc(OC)nc2)cc1`, “inactive”. Under `O=[N+]([O-])c1ccc(F)cc1Oc1nc(-c2cccnc2)nc2ccccc12` stands 5.01 µM (active); under `CC(C)Sc1nc(N)nc2c1ncn2C1OC(CO)C(O)C1O` (stereo not drawn), “inactive”. With `CCn1c(=O)c(=O)[nH]c2c(=O)oc3ccc(S(=O)(=O)Nc4ccc(OC)cc4)cc3c21` the entry was “inactive”; with `Nc1nc2c(Br)ccc(Br)c2cc1C(=O)NCCc1ccccc1`, “inactive”; with `CCCCCc1c(-c2cccc(Br)c2)ncn1CCc1ccccc1OC`, “inactive”. For the compound `CN(Cc1ccccc1)c1ccc(/C=C/c2ccnc3ccccc23)cc1`, the Potency entry was “inactive”. With `COc1ccc(NC(=O)CN2C(=O)NC(C)(c3ccccc3)C2=O)cn1` (stereo not drawn) the entry was “inactive”. Regarding `COc1ccc2c(c1O)-c1cccc3c1[C@@H](C2)N(C)CC3`, the Potency entry was “inactive”.

As to `O=c1[nH]c(N2CCN(Cc3ccc4c(c3)OCO4)CC2)nc2c1CCCC2`, the Potency result is “inactive”. For the compound `COc1cc(OC)c2c(-c3cccc(-c4cccc(N)c4)c3)cc(=O)oc2c1`, the Potency was 12.6 µM (active). Under `COc1ccc(NC(=O)C2Cc3c(-c4ccc5c(c4)OCO5)ccnc3O2)cn1` (stereo not drawn) stands “inactive”; under `O=Cc1cn(-c2ccccc2)nc1-c1ccccn1`, “inactive”.

As for `C/C=C/NNC(=O)Cc1ccc(OC)cc1`, the Potency was 10 µM (active). Take `CCCCCc1c(-c2ccc(OC)c(OC)c2)ncn1CCc1ccccc1OC`: the Potency entry is “inactive”.

For the origin of these results see PubChem BioAssay AID720580 (National Center for Advancing Translational Sciences (NCATS), 2013).
